# Source: PubChem BioAssay AID1159580 (chemical genetic matrix, 2015)
# Among all 5,500 compounds or so, about 2,000 (36%) were called active. Roughly 18% stayed inconclusive and do not appear here. The list shows a part of the results. Values without a mark were called inactive. Rule as the data show it: active = normalized growth mostly below about 0.91 (no sharp cut-off); inconclusive = no clear call, values can overlap the other calls; inactive = mostly above about 0.92.
# Assay: chemical genetic growth profiling, strain panel (AID 1159580);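 also: tested at 20 µM; growth read once vehicle control cultures reached saturation at 30 °C; 1 = growth at the plate median or of vehicle wells; lower values mean less growth of the strain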
# Conditions: S. cerevisiae deletion strains, growth OD
compound,measurement,setting,value
CSc1n[nH]c(-c2cc(C(C)(C)C)oc2C)c1C#N,normalized growth,"locus YAR019C, strain CDC15, stronger effect = lower value",0.949
same,normalized growth,"locus YBL105C, strain PKC1, stronger effect = lower value",0.951
same,normalized growth,"locus YBR135W, strain CKS1, stronger effect = lower value",0.952
same,normalized growth,"locus YBR136W, strain MEC1, stronger effect = lower value",0.967
same,normalized growth,"locus YBR160W, strain CDC28, stronger effect = lower value",0.955
same,normalized growth,"locus YDL017W, strain CDC7, stronger effect = lower value",0.953
same,normalized growth,"locus YDL028C, strain MPS1, stronger effect = lower value",0.966
same,normalized growth,"locus YDL101C, strain DUN1, stronger effect = lower value",0.967
same,normalized growth,"locus YDL108W, strain KIN28, stronger effect = lower value",0.937
same,normalized growth,"locus YDL132W, strain cdc53, stronger effect = lower value",0.933
same,normalized growth,"locus YDL214C, strain PRR2, stronger effect = lower value",0.847
same,normalized growth,"locus YDR052C, strain DBF4, stronger effect = lower value",0.964
same,normalized growth,"locus YDR054C, strain cdc34, stronger effect = lower value",0.934
same,normalized growth,"locus YDR226W, strain ADK1, stronger effect = lower value",0.952
same,normalized growth,"locus YDR477W, strain SNF1, stronger effect = lower value",0.835
same,normalized growth,"locus YER123W, strain YCK3, stronger effect = lower value",0.834
same,normalized growth,"locus YER133W, strain GLC7, stronger effect = lower value",0.867
same,normalized growth,"locus YFL009W, strain cdc4, stronger effect = lower value",0.962
same,normalized growth,"locus YFL029C, strain CAK1, stronger effect = lower value",0.928
same,normalized growth,"locus YFR003C, strain YPI1, stronger effect = lower value",0.95
same,normalized growth,"locus YFR019W, strain FAB1, stronger effect = lower value",0.943
same,normalized growth,"locus YFR028C, strain CDC14, stronger effect = lower value",0.979
same,normalized growth,"locus YGR040W, strain KSS1, stronger effect = lower value",0.847
same,normalized growth,"locus YGR052W, strain FMP48, stronger effect = lower value",0.833
same,normalized growth,"locus YGR092W, strain DBF2, stronger effect = lower value",0.78
same,normalized growth,"locus YHR030C, strain SLT2, stronger effect = lower value",0.542 (active)
same,normalized growth,"locus YHR079C, strain IRE1, stronger effect = lower value",0.86
same,normalized growth,"locus YHR082C, strain KSP1, stronger effect = lower value",0.818
same,normalized growth,"locus YHR205W, strain SCH9, stronger effect = lower value",0.908
same,normalized growth,"locus YIL147C, strain SLN1, stronger effect = lower value",0.954
same,normalized growth,"locus YJL095W, strain BCK1, stronger effect = lower value",0.744
same,normalized growth,"locus YJL128C, strain PBS2, stronger effect = lower value",0.894
same,normalized growth,"locus YJL157C, strain FAR1, stronger effect = lower value",0.883
same,normalized growth,"locus YJR016C, strain ILV3, stronger effect = lower value",0.946
same,normalized growth,"locus YJR066W, strain TOR1 (second series), stronger effect = lower value",0.897
same,normalized growth,"locus YJR066W, strain TOR1, stronger effect = lower value",0.789
same,normalized growth,"locus YKL048C, strain ELM1, stronger effect = lower value",0.949
same,normalized growth,"locus YKL067W, strain YNK1, stronger effect = lower value",0.846
same,normalized growth,"locus YKL101W, strain HSL1, stronger effect = lower value",0.914
same,normalized growth,"locus YKL193C, strain SDS22, stronger effect = lower value",0.948
same,normalized growth,"locus YKL203C, strain TOR2, stronger effect = lower value",0.908
same,normalized growth,"locus YLR113W, strain HOG1, stronger effect = lower value",0.776 (active)
same,normalized growth,"locus YLR133W, strain CKI1, stronger effect = lower value",0.888
same,normalized growth,"locus YLR403W, strain SFP1, stronger effect = lower value",0.885
same,normalized growth,"locus YML070W, strain DAK1, stronger effect = lower value",0.879
same,normalized growth,"locus YMR001C, strain CDC5, stronger effect = lower value",0.945
same,normalized growth,"locus YMR205C, strain PFK2 (second series), stronger effect = lower value",0.888
same,normalized growth,"locus YMR277W, strain FCP1, stronger effect = lower value",0.938
same,normalized growth,"locus YNL006W, strain LST8, stronger effect = lower value",0.947
same,normalized growth,"locus YNL020C, strain ARK1, stronger effect = lower value",0.892
same,normalized growth,"locus YNL161W, strain CBK1, stronger effect = lower value",0.948
same,normalized growth,"locus YNL183C, strain NPR1, stronger effect = lower value",0.815
same,normalized growth,"locus YNL207W, strain RIO2, stronger effect = lower value",0.937
same,normalized growth,"locus YNL222W, strain SSU72, stronger effect = lower value",0.944
same,normalized growth,"locus YNL307C, strain MCK1 (second series), stronger effect = lower value",0.89
same,normalized growth,"locus YOL078W, strain AVO1, stronger effect = lower value",0.943
same,normalized growth,"locus YOL136C, strain PFK27, stronger effect = lower value",0.906
same,normalized growth,"locus YOR061W, strain CKA2, stronger effect = lower value",0.909
same,normalized growth,"locus YOR119C, strain RIO1, stronger effect = lower value",0.83
same,normalized growth,"locus YOR231W, strain MKK1, stronger effect = lower value",0.847
same,normalized growth,"locus YOR329C, strain SCD5, stronger effect = lower value",0.948
same,normalized growth,"locus YPL031C, strain PHO85, stronger effect = lower value",0.824
same,normalized growth,"locus YPL153C, strain RAD53, stronger effect = lower value",0.819
same,normalized growth,"locus YPL204W, strain HRR25, stronger effect = lower value",0.818
same,normalized growth,"locus YPL209C, strain IPL1, stronger effect = lower value",0.959
same,normalized growth,"locus YPL256C, strain CLN2, stronger effect = lower value",0.814 (active)
same,normalized growth,"locus YPR025C, strain CCL1, stronger effect = lower value",0.948
same,normalized growth,"locus YPR106W, strain ISR1, stronger effect = lower value",0.947
same,normalized growth,"locus YPR111W, strain DBF20, stronger effect = lower value",0.94
same,normalized growth,"strain NNK1, stronger effect = lower value",0.943
same,normalized growth,"strain TSCII, stronger effect = lower value",0.925
